# Results from PubChem BioAssay AID720716 (Broad Institute, 2013).
# The source made the active and inactive calls.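 The calls were made as follows: active = compounds whose fitted half-maximal concentration is at most twice the top tested dose; inconclusive = flat curve with 30 to 70% signal loss, or poor fit; inactive = flat, opposite-direction or too weak compounds.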
# Experiment: inhibitors of control Renilla luciferase reporter, dose response, counter-screen for Shn3 3'UTR targeting project, Clone20-Shn3RL cells, dual-Glo, dry powder (AID 720716)
# Conditions: 24 h; series mostly up to 35 µM
row,Structure (SMILES),outcome
1,CCOC(=O)C1(Cc2ccc(Cl)cc2)CCN(C(C)Cc2ccc(O)c(OC)c2)CC1 (configuration not stated),inactive
2,CN(CC(=O)Nc1cccc(S(=O)(=O)N2CCOCC2)c1)CC(=O)Nc1ccc(Cl)c(C(F)(F)F)c1,inactive
3,CCCOc1ccccc1C1CC(=O)Nc2cc3c(cc21)OCO3 (configuration not stated),inactive
4,Cc1ccc2cc(CN(CC3CCCO3)C(=O)NC3CCCCC3)c(=O)[nH]c2c1C (configuration not stated),inactive
5,COc1cc2ncnc(N[C@H](C)c3ccccc3)c2cc1OC,inactive
6,CC(C)[C@H](NC(=O)OC(C)(C)C)c1nnc(S(=O)(=O)Cc2c(F)cccc2Cl)o1,inactive
7,CN(C(=O)COc1ccccc1C(=O)NCCOc1ccccc1)c1ccccc1,inactive
8,Cc1cc2c(cc(C(=O)N3CCC(C(=O)NC4CCCC4)CC3)n2Cc2c(F)cccc2Cl)o1,inactive
9,Fc1ccc(-n2nnnc2-c2cnc(-c3cccs3)nc2C(F)(F)F)cc1,inactive
10,COc1cc(CN2CCc3ccccc3C2)ccc1O,inactive
11,CCOC(=O)C1CCN(C(=O)c2ccc(OCC(=O)Nc3cccc(C(F)(F)F)c3)c(OC)c2)CC1,inactive
12,CC(=O)N1CCN(C(=O)CCc2cc(C(C)(C)C)c(O)c(C(C)(C)C)c2)CC1,inactive
13,Nc1nonc1C(=O)NCCNCc1cc(Br)ccc1OCc1ccc(F)cc1,inactive
14,CC(C)(C)NC(=O)CSc1nc2ccc(NC(=O)CSc3nnnn3Cc3ccccc3)cc2s1,inactive
15,COc1ccccc1N1CCN(c2ncc(C(=O)N3CCN(c4cccc(Cl)c4)CC3)c3ccccc23)CC1,inactive
16,O=c1c2ccccc2nc2n1C(CSCc1ccc(Cl)cc1Cl)CS2 (configuration not stated),inactive
17,CN(C)c1nc(-c2ccccn2)nnc1-c1ccccc1,inactive
18,COc1ccc2c(c1)c(CC(=O)Nc1cc(C)ccc1C)c(C)n2C(=O)c1ccc(Cl)cc1,inactive
19,CCCc1nnc(NC(=O)c2nc(S(=O)(=O)Cc3ccc(C)cc3)ncc2Cl)s1,inactive
20,CC(=O)Nc1cccc(NC(=O)CSc2ncc(-c3ccc(Cl)cc3)n2Cc2ccco2)c1,inactive
21,Cc1cc(N2CCCC2=O)cc(C)c1S(=O)(=O)NCCOc1ccc(C(C)(C)C)cc1,inactive
22,COc1ccc(Nc2nc(N3CCCCC3)c3ccccc3n2)cc1,inactive
23,O=C(c1nnsc1S(=O)c1ccc(Cl)cc1)N1CCOCC1 (configuration not stated),inactive
24,COc1ccc(NS(=O)(=O)c2ccc(C(=O)N3CCCCCC3)cc2)cc1,inactive
25,CCOC(=O)c1ccc(NC(=O)Cn2ncc(Cl)c(Cl)c2=O)cc1,inactive
26,COc1ccc(NC(=O)c2nc(S(=O)(=O)Cc3cccc(C)c3)ncc2Cl)c(OC)c1,inactive
27,O=C1CSc2ccc(C(=O)Nc3cccc(S(=O)(=O)Nc4ccc(Br)cc4)c3)cc2N1,inactive
